About 83,000 compounds went through this panel and 20% of them were active in at least one assay; those are over-represented in the sample as a whole.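 Assay: single dose, 48 h. Readout: percent growth (0 = no net growth; negative = cell death). Active: <10.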 Unmarked numbers belong to inactive results. Calls of active or inactive are those of the source.
Test system: MDA-MB-468 breast
Assay: NCI-60 one-dose screen, 48 h (100 = growth as untreated, 0 = no growth, -100 = all killed)
Conditions: 10 µM unless noted

Row | SMILES | growth
1 | c1ccc(-c2c(-c3ccccc3)[n+](Cc3ccc4ccccc4c3)c(-c3ccc(-c4nc5ccccc5s4)cc3)n2Cc2ccc3ccccc3c2)cc1 | -77.8% (active)
2 | O=C1NC(=O)c2c1c1c3ccccc3ccc1c1[nH]c3ccc(Br)cc3c21 | -12.5% (active)
3 | COC(=O)N[C@H]1CCc2c(Cl)c(OC)c(OC)c(OC)c2-c2ccc(SC)c(=O)cc21 | -18.8% (active)
4 | C[C@@H](Nc1cc(F)cc(F)c1)c1cc(C(=O)N(C)C)cc2c(=O)cc(N3CCOCC3)oc12 | 12.6%
5 | O=[N+]([O-])c1cccc(N=Cc2ccc3c(c2)OCO3)c1 | 103%
6 | CN(C)CCCN(CCC1CCCCC1)CCC1CCCCC1 | -35.4% (active)
7 | C=C1C(=O)O[C@H]2[C@H]1CC/C(COC(=O)NCCc1c[nH]c3ccccc13)=C\CC[C@@]1(C)O[C@@H]21 | -6.71% (active)
8 | CCOC(=O)c1cc(C(=O)c2ccc(OC)c(OC)c2)n2ccncc12 | 99.5%
9 | Clc1ccc(I)c2ccccc12 | 107%
10 | COc1ccc(C2=NN(c3ccc(S(N)(=O)=O)cc3)C(c3cn(-c4ccccc4)nc3-c3ccc(Cl)cc3)C2)cc1 (stereo not given) | 106%
11 | CCc1cccc2c3c(sc12)C(c1ccc(Cl)cc1)C(C#N)=C(N)O3 (stereo not given) | -7.98% (active)
12 | CO/C=C/C(=O)c1cc2cnc3c(=N)cc(NC(=O)C(C)C)c([nH]1)c23 | -54.9% (active)
13 | COc1ccc(OC)c(-c2nc(SCC(=O)c3ccc(C#N)cc3)[nH]c(=O)c2C#N)c1 | 94.3%
14 | O=C(/C=C/c1ccccn1)c1ccccc1 | 21.3%
15 | CC1NC(C)c2ccc3ccccc3c2O1 (stereo not given) | 109%
16 | CN1CCN(c2ccc(C(=O)Nc3cccc(C#Cc4cccc5[nH]nc(N)c45)c3)cc2C(F)(F)F)CC1 | -26.6% (active)
17 | Cc1ccc2cc3c(NC(=O)c4cccnc4)nn(C)c3nc2c1 | 80.3%
18 | COc1cccc(/C=C/C(=O)c2c(C)nc3ccccc3c2/C=C/c2ccccc2)c1OC | 43.3%
19 | N/C(=N/N=C/c1ccccc1)N/N=C\c1ccccc1 | -15.7% (active)
20 | CSc1nc2ccccc2cc1/C=[N+](\[O-])c1ccccc1 | 88%

Row | SMILES | growth
21 | Clc1ccc(C(Cn2ccnc2)OCc2ccsc2Cl)c(Cl)c1 (stereo not given) | 9.75% (active)
22 | COc1cc2oc(-c3cccc(NC(=O)[C@@H](N)C(C)C)c3)cc(=O)c2c(OC)c1OC | 99.5%
23 | C=C[C@@]1(C)CC(=O)[C@@H](C(C)(C)c2cn(C)c3ccc(Br)cc23)C[C@@H]1O[Si](C)(C)C(C)(C)C | 100%
24 | C/C(=N\NC(=O)/C=C/CC(=O)O)c1nnn(-c2ccc([N+](=O)[O-])cc2)c1C | 99.8%
25 | OCc1cccc(-c2ccc3ncc(-c4nc(NC5CC5)ncc4F)n3c2)c1 | -39.1% (active)
26 | CC(C)CCN(CCC(C)C)CC(O)c1cc2c(c3ccccc13)CCCC2 (stereo not given) | 54%
27 | CC(C)CCCCCOC(=O)c1ccccc1SSc1ccccc1C(=O)OCCCCCC(C)C | 109%
28 | Cc1cc(Nc2nc(N3CCN(C)CC3)nc3ccccc23)n[nH]1 | 90%
29 | O=C(O)c1cn(C2CC2)c2cc(N3CCN(C(=O)Nc4nc(-c5ccc(Br)cc5)cs4)CC3)c(F)cc2c1=O | 13.7%
30 | COc1ccc(C(=O)/C=C/c2c(C(F)(F)F)nc3sccn23)cc1OC | -21.1% (active)
31 | C=C1C(=O)O[C@H]2[C@H]1CC/C(COC(=O)N[C@H](Cc1c[nH]c3ccccc13)C(=O)OC)=C\CC[C@@]1(C)O[C@@H]21 | 22.5%
32 | C=C(CO)[C@@H]1CC[C@]2(COC3CCCCO3)CC[C@]3(C)[C@H](CC[C@@H]4[C@@]5(C)C=C(C=O)C(=O)C(C)(C)[C@@H]5CC[C@]43C)[C@@H]12 (stereo not given in full) | -75.4% (active)
33 | O=C(O)c1ccc(P(=O)(O)O)c([N+](=O)[O-])c1 | 98.4%
34 | O=[N+]([O-])c1ccc(N=Nc2c(O)c(N=Nc3cc([N+](=O)[O-])cc([N+](=O)[O-])c3O)cc(N=Nc3cc(S(=O)(=O)O)cc4cc(S(=O)(=O)O)cc(O)c34)c2O)cc1 | 100%
35 | COc1ccc2cc(-c3ccc(-c4ccc(C(=N)N)s4)s3)ccc2c1 | -51.7% (active)
36 | COc1cc(O)c2c(=O)c3c(CC=C(C)C)cc(OC)c(O)c3oc2c1 | 64.6%
37 | Cn1c2c(cc(S(=O)(=O)c3ccccc3)c1=O)CCc1c-2cnn1-c1ccc(Cl)cc1 | -43% (active)
38 | CN(C)CCN(Cc1ccccc1)c1ccc2ccccc2n1 | 92.6%
39 | C=C(C=O)[C@@H]1CC[C@]2(COC(C)=O)CC[C@]3(C)C(CC[C@@H]4[C@@]5(C)CC[C@H](OC(C)=O)C(C)(C)[C@@H]5CC[C@]43C)[C@@H]12 (stereo not given in full) | 5.16% (active)
40 | COc1ccc(C2CC(c3ccc(Nc4ccnc5cc(Cl)ccc45)cc3)=NN2C=O)cc1 (stereo not given) | 9.91% (active)
